Many of the other results were omitted from the sample, so hits are more common in it than they were.
IDE exosite FP – insulin-degrading enzyme (human) exo-site inhibition | P14735 | purified IDE, FL-6b probe fluorescence polarization; hits give low values | z-score at 20 µM | actives 6.3% (n = 17,000) | AID 1259349;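 active = z-score of -3 or lower, meaning strong loss of probe binding signal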;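 note: His-tagged human IDE residues 42-1019 made in E. coli with 30 nM FL-6b probe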
Numbers stand for hits; ! = not active in a repeat.

Cc1cccc(-c2ccc([C@H]3[C@H]4CN(C(=O)c5cccnc5)CCCCN4[C@H]3CO)cc2)c1 was read as IDE exosite FP inactive.
CCN(C[C@H]1[C@H](c2ccccc2)[C@@H](CO)N1C(C)=O)C(=O)NC(C)C was read as IDE exosite FP inactive.
Screening N#C[C@@H]1[C@@H](c2ccccc2C2=CCCC2)[C@H](CO)N1C(=O)C1CCC1 returned IDE exosite FP inactive.
`CCCC(=O)N1CCC2(CC1)CN[C@@H](CO)c1[nH]c3cc(OC)ccc3c12` gave IDE exosite FP inactive.
`Cc1cccc(-c2ccc([C@H]3[C@@H](CO)N4CCCCN(Cc5ccncc5)C[C@@H]34)cc2)c1` gave IDE exosite FP -5.8.
`CCC(=O)N1CC2(CCN(C(=O)Nc3c(C)noc3C)CC2)c2c([nH]c3cc(OC)ccc23)[C@H]1CO` gave IDE exosite FP inactive.
For COCC#Cc1ccc([C@@H]2[C@@H](CO)N3CCCCN(C(=O)COC)C[C@H]23)cc1 the results were IDE exosite FP inactive.
For COc1ccc(-c2ccc([C@H]3[C@H](C#N)N(C(=O)NC4CCCCC4)[C@H]3CO)cc2)cc1 the results were IDE exosite FP inactive.
`O=C(c1cccc(F)c1)N1CC(=O)N2[C@H](C1)[C@H](c1ccc(C#Cc3ccc(F)cc3)cc1)[C@@H]2CO` gave IDE exosite FP inactive.
For COc1ccc(C#Cc2ccc([C@@H]3[C@H](CO)N4C(=O)CN(C(=O)c5ccncc5)C[C@@H]34)cc2)cc1 the results were IDE exosite FP inactive.
For OC[C@@H]1[C@@H](c2ccc(C#Cc3ccccc3)cc2)[C@H]2CN(Cc3cncnc3)CCCCN12 the results were IDE exosite FP inactive.
CNC[C@H]1OCCCC[C@H](C)Oc2ccc(NC(=O)Nc3ccc(OC)cc3)cc2C(=O)N([C@H](C)CO)C[C@@H]1C was read as IDE exosite FP inactive.
COc1ccccc1NC(=O)N1CC(=O)N2[C@H](CO)[C@@H](c3ccc(C#CC4CC4)cc3)[C@@H]2C1 was read as IDE exosite FP inactive.
Screening CCS(=O)(=O)N1CC(=O)N2[C@@H](CO)[C@H](c3ccc(C#CC4CC4)cc3)[C@@H]2C1 returned IDE exosite FP inactive.
For N#C[C@@H]1[C@H](c2ccc(C#Cc3ccccc3F)cc2)[C@@H](CO)N1C(=O)C1CC1 the results were IDE exosite FP inactive.
`CS(=O)(=O)N1CC(=O)N2[C@H](CO)[C@@H](c3ccc(C#CCc4ccccc4)cc3)[C@H]2C1` gave IDE exosite FP inactive.
For CC(=O)N1CC(=O)N2[C@H](CO)[C@H](c3ccc(-c4ccncc4)cc3)[C@@H]2C1 the results were IDE exosite FP inactive.
`Cc1ccc(-c2ccc([C@@H]3[C@@H](CO)N4C(=O)CN(C(=O)NC(C)C)C[C@H]34)cc2)cc1` gave IDE exosite FP inactive.
Screening COc1ccc(-c2ccc3n(c2=O)C[C@@H]2[C@@H](CO)[C@H](C(=O)NCC4CC4)N(C(=O)NC(C)C)[C@H]32)cc1 returned IDE exosite FP inactive.
For COCC(=O)N1CC(=O)N2[C@H](C1)[C@H](c1ccc(-c3ccccc3)cc1)[C@@H]2CO the results were IDE exosite FP inactive.
COc1ccccc1C#Cc1ccc([C@@H]2[C@H](CO)N3CCCCN(S(C)(=O)=O)C[C@@H]23)cc1 was read as IDE exosite FP -17.7.
Screening CC=Cc1ccc2n(c1=O)C[C@@H]1[C@@H](CO)[C@H](C(=O)N[C@H](C)c3ccccc3)[C@H]2N1Cc1cncnc1 (mixture of isomers) returned IDE exosite FP inactive.
For O=C(C1CCCCC1)N1CC(=O)N2[C@H](CO)[C@@H](c3ccc(-c4cccnc4)cc3)[C@@H]2C1 the results were IDE exosite FP -5.08.
For O=C(NC1CCCC1)N1CCCCN2[C@H](CO)[C@H](c3ccc(-c4ccccc4)cc3)[C@H]2C1 the results were IDE exosite FP -5.
`N#Cc1cccc(-c2ccc(C3[C@@H]4CN(C(=O)c5ccccn5)C[C@H]3N4)cc2)c1` (stereo not given in full) gave IDE exosite FP inactive.
Screening COc1ccccc1-c1ccc(C2[C@@H]3CN(C(=O)c4ccncc4)C[C@H]2N3)cc1 (stereo not given in full) returned IDE exosite FP -7.28!.
`Cc1ccccc1-c1ccc([C@@H]2[C@@H](CO)N3C(=O)CN(C(=O)Nc4ccccc4)C[C@H]23)cc1` gave IDE exosite FP -6.1.
For C/C=C/c1ccc([C@H]2[C@@H](CO)N3C(=O)CN(C(=O)Nc4ccc(OC)cc4)C[C@@H]23)cc1 the results were IDE exosite FP inactive.
O=C(NC1CCCC1)N1CCCCN2[C@H](CO)[C@@H](c3ccc(-c4cncnc4)cc3)[C@H]2C1 was read as IDE exosite FP inactive.
Cc1cccc(-c2ccc([C@@H]3[C@@H](CO)N4CCCCN(CCC(F)(F)F)C[C@@H]34)cc2)c1 was read as IDE exosite FP inactive.
`COCC(=O)N1[C@H](C#N)[C@@H](c2ccc(C#Cc3ccccc3F)cc2)[C@H]1CO` gave IDE exosite FP -3.92.
